Source: PubChem (Broad Institute)
Tg IFNy HTS = inhibitors of Toxoplasma gondii growth with IFN-gamma; Toxoplasma gondii growth in IFN-gamma-treated host cells; active compounds read low; activity change, negative = inhibition, % (test concentration not listed); 69,000 tested, 3.8% active; AID 1259416; in the data active = activity change below about -70%, passing the limit was not always enough;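 note: host cells are HeLa cells infected with Toxoplasma gondii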
* = called active by the depositor; ! = repeats disagree. Many of the other results were omitted from the sample, so hits are more common in it than they were.

SMILES	Tg IFNy HTS
Cc1ccc(-c2nc(C(=O)N3CCC(C)CC3)c3n2CCCCC3)cc1	-32
Cn1nc(-c2ccccc2)cc1NC(=O)C1CCCCC1	47
Cc1cccc2nc(-c3ccccc3)oc(=O)c12	-4
COc1ccc(C(=O)N2CCC3(CC2)Nc2ccccc2-n2cccc23)cc1	-11
CSc1ccc(C2c3[nH]c4ccccc4c3CCN2C(=O)c2ccncc2)cc1 (centres undefined)	309
CCN(CC)c1ccc2c(C)c(CC(C)=O)c(=O)oc2c1	-98*
Cn1cnc2ccc(NC(=O)Cc3nonc3N)cc21	1
O=c1[nH]c2ccccc2c(O)c1-c1nc(-c2ccc(F)c(Cl)c2)no1	34
Cc1cc(-c2cnn(C)c2)cc(C2CCCN(C(=O)CC3=CC(C)(C)NC(C)(C)C3)C2)n1 (centres undefined)	-20
CC(C)N1CC[C@H]2OC[C@H](C(=O)NCCc3cccs3)C[C@H]2C1	-3
CN(C)C(=O)CN1CCC2(CCCN2Cc2cnn(C)c2)CC1	-55
COCC1(C(=O)NCc2cc(-c3ccccc3Cl)on2)CCC1	13
O=C(O)Cn1c2c(c3ccccc31)CCC2	-92*
CC(C)Oc1ccc(-c2cnc3c(-c4ccnc5ccccc45)cnn3c2)cc1	-76*
CC1=C(C(=O)NC2CCN(Cc3ccccc3)CC2)C2(CCCCC2)OC1=O	-15
COc1ccccc1-c1nc(Cc2noc(-c3ccccc3F)n2)c(C)o1	-79*
O=C(Nc1cnn(-c2ncncc2N2CCCCC2)c1)C1CCCC1	-33
CC(=O)OCC12CC=C(C)C(C1)C(c1ccc(OC(C)=O)cc1)OC2 (centres undefined)	18
C[C@H](CO)N1C[C@H](C)[C@H](CN(C)Cc2cccc(C(F)(F)F)c2)OCc2cnnn2CCCC1=O	179
CCCCCCn1c(=O)c2c(ncn2C)n(C)c1=O	16
COc1ccc(C2c3[nH]c4ccccc4c3CCN2C(=O)c2cccnc2)cc1 (centres undefined)	256
O=C(Cc1ccccc1)Nc1cccc(NC(=O)c2ccnnc2)c1	6
OCc1cc(-c2ccc(-c3ccn[nH]3)cc2)ccn1	58
Cc1cc2oc(=O)cc(C)c2cc1NC(=O)C(C)(C)Oc1ccccc1	7
CS(=O)c1ccc(-c2nc(-c3ccc(F)cc3)c(-c3ccncc3)[nH]2)cc1 (centres undefined)	-90*
SMILES	Tg IFNy HTS
Cc1ccc(CNCc2cccnc2)o1	7
Cc1ccc(-c2nc(CN(c3ccccc3)S(=O)(=O)c3cccs3)c(C)o2)cc1	-32
CC(C)NC(=O)C(C)Oc1ccc(S(=O)(=O)NCc2ccccn2)cc1 (centres undefined)	34
COCC1c2c(cnn2CC2CC2)CCN1C(=O)c1ccoc1 (centres undefined)	-1
CN1C(=O)N(Cc2ccc3ccccc3c2)C(=O)C12CCN(Cc1ccncc1)CC2	12
COc1ccc(-c2nc3c(s2)CN(C(=O)Nc2ccc(C)cc2)CC3)cc1OC	-42
Cn1nccc1-c1ccc2nc(C3CCNCC3)nn2c1	-56
C=CC(=O)Nc1cccc(OC)c1	17
COCCN1C(=O)CCc2cc(NS(=O)(=O)c3ccc(C)cc3)ccc21	39
Cn1nc(-c2ccc(S(N)(=O)=O)s2)cc1C(F)(F)F	23
CCO[C@H]1CC[C@@H]2[C@H]1OCCN2C(=O)c1cc2cccc(OC)c2o1	-1
CNC(=O)c1ccc(OC)c(-c2ccccc2OC(F)(F)F)c1	-7
Oc1ccc([C@H]2Oc3cc(O)cc(O)c3C[C@H]2O)cc1	7
CCn1ccc(C(=O)N2CCCCC2CCNS(C)(=O)=O)n1 (centres undefined)	-45
CCCCCCCCCCC[C@@H](C[C@@H]1OC(=O)[C@H]1CCCCCC)OC(=O)[C@H](CC(C)C)NC=O	-82*
CS(=O)(=O)CCNCc1ccc(-c2ccc3ncnc(Nc4ccc(OCc5cccc(F)c5)c(Cl)c4)c3c2)o1	-81*
CCC(C(=O)NCc1cccnc1)n1c2ccccc2c2cnn(C)c(=O)c21 (centres undefined)	255
Cc1ccc2c(c1C)-n1cccc1C1(CCN(S(=O)(=O)c3ccc(Cl)c(Cl)c3)CC1)N2	3
CN(C)C(=O)N1CCOCC2(CC(CN3CCCC3)CO2)C1 (centres undefined)	-34
COc1ccc(CC(=O)Nc2ccc(-c3nc(Cn4cc(C)cn4)c(C)o3)cc2)cc1	-51
COc1ccc(-c2nc3sc4c(c3c(=O)[nH]2)CCCC4)cc1	-87*
O=S(=O)(O)c1cc(I)c(O)c2ncccc12	10
CCc1noc(CN(CC)C(=O)CC2C(=O)Nc3cc(C)cc(C)c32)n1 (centres undefined)	41
CCNC(=O)c1nc(Nc2ccc(CC)cc2)c2ccccc2n1	-49
CSc1ccc(C2c3[nH]c4ccccc4c3CCN2C(=O)c2ccccc2Cl)cc1 (centres undefined)	89
SMILES	Tg IFNy HTS
COc1cc(CCc2cc(NC(=O)c3ccc(N4C[C@@H](C)N[C@@H](C)C4)cc3)n[nH]2)cc(OC)c1	-74*
CCCc1cc(C(=O)Nc2nc(SC)ns2)n(C)n1	366
CC1(C)NC(=O)N(CCC(=O)NC2CCN(CC3(c4ccccc4)CCCC3)CC2)C1=O	114
COCCN1C(=O)CCC12CCCN(Cc1cnn(C)c1)CC2 (centres undefined)	0
COc1ccc(C(=O)N2CCc3c([nH]c4ccccc34)C2c2cccnc2)cc1OC (centres undefined)	70
CC(=O)N1CCC(Cn2ccnc2-c2cc3ccccc3s2)CC1	-47
CCN(CC)Cc1ccc2cc(COC(=O)Nc3ccc(C(=O)NO)cc3)ccc2c1	-83*
CCOc1cccc(-c2noc(-c3nnn(Cc4nc(-c5ccc(OC)cc5)oc4C)c3C)n2)c1	-1
CO[C@@H]1CN(C)C(=O)c2cc(NC(=O)Nc3ccccc3F)ccc2OC[C@@H](C)N(C(=O)c2cnccn2)C[C@H]1C	44
FC(F)(F)C1CN(c2nc(-c3ccccc3)no2)CCO1 (centres undefined)	21
CCOc1ccccc1C(=O)N1CCC2(CC1)Nc1ccccc1-n1cccc12	40
O=C(CCc1nc2ccccc2[nH]1)NCCc1ccc(C(F)(F)F)cc1	-5
Oc1ccc(-c2nc(-c3ccc(F)cc3)c(-c3ccncc3)[nH]2)cc1	-80*
COc1ccccc1NC(=O)N1C[C@H](O)COC[C@H]2O[C@H](CC(=O)N3CCC(Cc4ccccc4)CC3)CC[C@@H]21	-28
CCOc1cccc(CC(=O)N2CCC3(CC2)Nc2ccccc2-n2cccc23)c1OCC	21
Cc1nn(C)c(C)c1NC(=O)c1cccc(CN(C)Cc2ccno2)c1	-4
O=C(c1ccc(Nc2nccc(-c3cc4ccccc4s3)n2)cc1)N1CCC(N2CCCC2)CC1	-71*
CCOc1ccccc1CNC(=O)Cn1ncc2c(N3CCCCCC3)ncnc21	-64
C=CCn1c(=O)c2cnc(Nc3ccc(N4CCN(C)CC4)cc3)nc2n1-c1cccc(C(C)(C)O)n1	-71*
Cc1cc(C)n(-c2ccc(C(=O)Nc3nc(-c4cc(C)sc4C)cs3)cc2)n1	5
Cc1ccccc1-c1cc(N2CCN(C)CC2)ncc1N(C)C(=O)C(C)(C)c1cc(C(F)(F)F)cc(C(F)(F)F)c1	-73*
CCn1c(SCc2nc(-c3cccc(Cl)c3)oc2C)nc2c(=O)[nH]cnc21	165
